Screening results: PubChem BioAssay, several laboratories
WT yeast gro inh = growth inhibition of WT yeast, mitochondrial fusion screen; AID 1362; actives 2.1% (n = 190,000); mitochondrial fusion phenotypic screen, WT strain; inhibition, % at 10 µM; in the data active means inhibition above about 58%; tested in S. cerevisiae
ROMK primary = modulators of human ROMK potassium channel; P48048; Tet-inducible ROMK, thallium flux fluorescence; actives lie on both sides; B-score at 10 µM; actives 2% (n = 130,000); AID 1918;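 active means signal ratio slope over the read window, or its plate-corrected B-score, at least 3 SD from the plate mean, either direction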;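 further: B-score of the F/F0 ratio slope over 7 to 12 s after thallium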
Lmaj promast = inhibitors of Leishmania major promastigote growth. Leishmania major promastigotes, resazurin fluorescence viability. inhibition, % at 10 µM. actives 9% (n = 200,000); in the data active means inhibition above about 50%;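 further: promastigotes grown with compound for 44 hours at 28 °C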
KCC2 mod = modulates chloride dependent transport by human KCC2. Q9H2X9. KCC2 cells, thallium flux FluoZin-2 fluorescence. B-score of Tl+ flux slope (higher = more flux/activation; lower = inhibition) at 10 µM. actives 2.2% (n = 190,000);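 active means thallium flux slope and its plate-corrected score both differing from the plate sample mean at a set confidence after two filtering rounds, in either direction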;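 further: slope of fluorescence scaled to starting intensity during 10 to 20 s after thallium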
Target sequence (Q9H2X9 whole entry, looked up): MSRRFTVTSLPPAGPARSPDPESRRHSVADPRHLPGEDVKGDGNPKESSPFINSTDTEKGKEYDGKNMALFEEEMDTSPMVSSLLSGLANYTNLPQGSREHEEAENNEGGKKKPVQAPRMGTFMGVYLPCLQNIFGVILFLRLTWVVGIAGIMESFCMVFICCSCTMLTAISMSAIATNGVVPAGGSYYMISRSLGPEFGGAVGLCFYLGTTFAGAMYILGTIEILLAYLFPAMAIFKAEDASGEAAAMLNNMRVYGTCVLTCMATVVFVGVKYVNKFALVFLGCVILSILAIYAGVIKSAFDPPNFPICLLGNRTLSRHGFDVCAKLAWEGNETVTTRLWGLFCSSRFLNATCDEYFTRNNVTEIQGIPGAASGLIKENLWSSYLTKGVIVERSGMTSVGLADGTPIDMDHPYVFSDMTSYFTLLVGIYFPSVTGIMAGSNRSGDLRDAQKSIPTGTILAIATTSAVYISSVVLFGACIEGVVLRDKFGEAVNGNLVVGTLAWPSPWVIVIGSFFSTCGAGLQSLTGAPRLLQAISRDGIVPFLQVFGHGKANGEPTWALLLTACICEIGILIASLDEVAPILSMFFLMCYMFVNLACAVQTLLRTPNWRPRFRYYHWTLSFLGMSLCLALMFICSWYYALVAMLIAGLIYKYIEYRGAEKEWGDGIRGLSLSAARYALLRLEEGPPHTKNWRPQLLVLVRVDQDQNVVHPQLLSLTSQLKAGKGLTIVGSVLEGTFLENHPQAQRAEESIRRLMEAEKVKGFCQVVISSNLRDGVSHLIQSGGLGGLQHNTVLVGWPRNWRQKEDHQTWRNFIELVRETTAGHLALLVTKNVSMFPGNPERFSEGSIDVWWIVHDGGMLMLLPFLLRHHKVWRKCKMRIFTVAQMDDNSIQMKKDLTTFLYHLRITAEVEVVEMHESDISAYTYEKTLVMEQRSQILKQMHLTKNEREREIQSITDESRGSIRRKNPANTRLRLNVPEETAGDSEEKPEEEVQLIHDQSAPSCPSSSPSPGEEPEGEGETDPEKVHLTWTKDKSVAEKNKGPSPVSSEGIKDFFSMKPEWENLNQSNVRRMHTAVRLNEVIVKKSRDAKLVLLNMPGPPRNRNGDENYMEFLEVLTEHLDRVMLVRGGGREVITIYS
Calpain2 inh = calpain II (pig) inhibition | purified calpain II, fluorogenic peptide substrate, 30 min | inhibition, % at 16 µM | actives 0.37% (n = 220,000) | AID 1236;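 active means inhibition above about 50%, limit read from the data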
KCC2 sec1 = KCC2 (human) modulation, secondary assay | AID 1713 | HEK293-KCC2, thallium flux, FluoZin2 fluorescence; active compounds read high | shares compounds with KCC2 mod | normalised thallium flux (F/F0 slope) at 10 µM | actives 15% (n = 3,700);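 active means thallium flux slope above the same plate's solvent-only control mean plus 3 SD; inconclusive means the two replicate wells disagree; inactive means no significant difference from solvent-only control wells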
KCC2 bumet counter = thallium flux persisting under bumetanide in KCC2 cells, counter-screen secondary assay; actives 49% (n = 3,700); AID 1714; normalized thallium flux at 10 µM; shares compounds with KCC2 mod; HEK293-KCC2 + bumetanide/ouabain, thallium flux FluoZin2; active compounds read high;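 active means thallium entry rate above the same plate's blocked-transporter control wells by more than 3 SD; inconclusive means the two repeat wells disagree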;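 further: raw slope of fluorescence over initial fluorescence between 10 and 20 s after thallium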
KCC2 secondary2 = confirmation of human KCC2 transport modulators. shares compounds with KCC2 mod. HEK293-KCC2, thallium flux FluoZin2 fluorescence; actives lie on both sides; F/F0 rise rate, 10–20 s post-thallium. normalized thallium flux at 10 µM. actives 23% (n = 3,700);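 active means thallium flux slope more than 3 SD above or below the plate's solvent-only control mean, mostly below; inconclusive means the two repeat wells disagreed; inactive means no significant shift from solvent-only controls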;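 further: raw slope with 0.1% DMSO as baseline and bumetanide as block control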
HEK counter1 = counter-screen for KCC2 modulators: effect in parental HEK293 cells; actives 46% (n = 3,700); shares compounds with KCC2 mod; thallium flux rate (normalised fluorescence) at 10 µM; thallium flux FluoZin2, ouabain; baseline-ratio fluorescence slope, 10–20 s after thallium;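 active means thallium flux rate significantly above the same plate's solvent-only control wells, beyond their mean plus 3 SD; inconclusive means the two replicate wells gave conflicting results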
KCC2 retest ouab = confirmation of human KCC2 modulators with ouabain; raw Tl+ flux slope (below DMSO = inhibition, above = activation) at 10 µM; HEK293-KCC2, thallium flux FluoZin2 fluorescence; bidirectional: low = inhibitor, high = activator; actives 48% (n = 3,700); shares compounds with KCC2 mod;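 active means thallium flux slope beyond 3 SD from same-plate DMSO control mean in most replicates, usually higher, sometimes lower; inconclusive means repeat tests gave conflicting results; inactive means no significant difference from controls in most replicates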;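 further: slope of initial-normalized fluorescence between seconds 10 and 20 after thallium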
HEK293 Tl flux2 = acts in parental HEK cells, second KCC2 counter-screen | shares compounds with KCC2 mod | HEK293 parental, thallium flux FluoZin-2 fluorescence slope | thallium flux slope at 10 µM | actives 33% (n = 3,700) | AID 1718;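 active means thallium flux slope above the same plate's solvent-control mean plus 3 SD in both duplicate wells; inconclusive means duplicate wells that disagreed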;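 further: run without ouabain in cells lacking the KCC2 cotransporter; slope of fluorescence scaled to its starting value between 10 and 20 s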
* hit, by the source's call; i = inactive; ? = inconclusive; nt = not tested or not shown. Most compounds without a hit are left out; they make up all but 12% or so of the library.

SMILES	WT yeast gro inh	ROMK primary	Lmaj promast	KCC2 mod	Calpain2 inh	KCC2 sec1	KCC2 bumet counter	KCC2 secondary2	HEK counter1	KCC2 retest ouab	HEK293 Tl flux2
C/C(N)=C(/C#N)C(=O)CSc1nc2ccccc2c(=O)n1Cc1ccc(F)cc1	nt	nt	nt	95.1*	-12.7	?	0.0708*	0.0526*	0.0641*	0.0614*	0.0565*
CCN(C(=O)CSc1nnc(Cc2cccc3ccccc23)n1N)C1CCS(=O)(=O)C1 (configuration not stated)	34.2	nt	-0.2	-0.594	-16.0	nt	nt	nt	nt	nt	nt
N#CCc1cnc2ccccc2n1	nt	nt	nt	0.857	5.7	nt	nt	nt	nt	nt	nt
O=C(O)c1ccc(C2CCCCC2)cn1	31.6	0.01	-5.9	8.28*	-7.9	0.0109	0.00889*	0.0304	0.00765	0.019	0.0104
COc1ccccc1NC(=O)CSc1nc2ncccc2[nH]1	10.1	nt	7.4	-0.169	-49.3	nt	nt	nt	nt	nt	nt
O=C(O)CC/C(=C\c1cccc(NC(=O)c2ccccc2Cl)c1)c1nc2ccccc2s1	-12.0	0.374	-5.1	-2.34*	-323.5	0.00704	0.00514	?	0.00767	?	0.0118
O=C(NCCCCc1ccccc1)C1CC(c2cccc(F)c2)=NO1 (configuration not stated)	nt	nt	nt	-2.72*	-4.8	0.00695	0.00368	0.0251*	0.00675	0.0164	0.0094
COc1ccc(-c2cc(=O)n(-c3ccc([N+](=O)[O-])cc3)[nH]2)cc1	13.5	nt	-6.6	-0.629	-21.3	nt	nt	nt	nt	nt	nt
COc1ccc(C(=O)C2CCCN(Cc3ccc(C#CCCO)cc3)C2)c(OC)c1 (configuration not stated)	3.4	-0.832	-2.1	0.297	-16.4	nt	nt	nt	nt	nt	nt
CC(/C=C/c1ccco1)=N\NC(=O)c1cccc(Cl)c1	-0.6	nt	6.9	13.7*	-19.5	0.00504	0.0394*	?	0.0227*	0.0372*	0.0256*
Cn1c(-c2cccs2)nc2ccccc21	-0.1	1.26	10.4	-0.742	-98.4	nt	nt	nt	nt	nt	nt
Cc1ncccc1C(=O)N1CCCC(CNC(=O)c2ccc(-c3ccccc3)cc2)C1 (configuration not stated)	6.0	0.836	-6.4	-4.39*	-46.8	0.0107	0.00568	?	0.00811	0.0167*	0.0109
CCOC(=O)CC1C(=O)NCCN1c1nc2ccc(C)cn2c(=O)c1/C=C1\SC(=S)N(CC(C)C)C1=O (configuration not stated)	nt	nt	nt	-5.23*	-39.5	0.00351*	0.000406*	0.0142*	0.00326*	0.00709*	0.0049*
CCN1C(c2ccc(F)cc2)=CS/C1=C(\C#N)c1nnc2n1-c1ccccc1SC2	0.8	nt	72.1*	-5.12*	-5.8	0.00838	0.00476	0.0335	0.00777	0.0155*	0.0117
COc1ccc(-c2nnc(N3CCCCC3)c3ccccc23)cc1	15.8	-0.721	37.1	nt	-7.8	nt	nt	nt	nt	nt	nt
CCC(=O)NCCc1c[nH]c2ccccc12	1.8	-0.442	-3.2	0.931	17.4	nt	nt	nt	nt	nt	nt
CN(C(=O)/C=C/c1cnc2ccccc2c1)C1CCCCC1	-3.3	-0.455	-1.6	-0.514	33.6	nt	nt	nt	nt	nt	nt
COc1ccc(C(=O)N2CCOC2CNC(=O)C(=O)NCc2ccc(Cl)cc2)cc1 (configuration not stated)	-0.4	-1.49	-1.8	-0.217	-17.7	nt	nt	nt	nt	nt	nt
Oc1ccc(N=Nc2ccc3c(c2)OCCO3)c2cccnc12	8.0	1.41	100.3*	24*	9.0	0.0106	0.0374*	0.0327	0.0608*	0.0391*	0.0145*
CCOc1ccc(/C=N/O)cc1	-3.0	0.221	4.8	nt	24.3	nt	nt	nt	nt	nt	nt
COC(=O)Cn1nc(-c2ccccc2)c2ccccc21	11.3	nt	8.6	0.492	-13.8	nt	nt	nt	nt	nt	nt
Cc1ccc(NC(=O)C(=O)NNC(=O)c2ccccc2C)cc1Cl	9.7	nt	2.0	45.9*	-23.2	0.0476*	0.115*	0.052*	?	0.0867*	0.0433*
CCOC(=O)COc1cc(-n2c(=S)[nH]c3ccccc3c2=O)c(Cl)cc1Cl	30.1	-0.159	-5.2	4.35*	36.7	0.00785	0.0215*	0.0329	0.0135*	?	0.0161*
COc1cc(/C=C(\C#N)C(=O)NCCc2ccccc2)cc(OC)c1O	-9.8	-2.7	8.2	-6.22*	-12.3	0.00558	3.98e-05*	0.0198*	0.00444*	0.00912*	?
N#CCSc1nnc(COc2cccc3ccccc23)n1-c1cccc(Cl)c1	24.3	-0.544	-6.7	7.57*	-33.5	0.00719	?	0.0299	0.00812	0.0202	0.011
SMILES	WT yeast gro inh	ROMK primary	Lmaj promast	KCC2 mod	Calpain2 inh	KCC2 sec1	KCC2 bumet counter	KCC2 secondary2	HEK counter1	KCC2 retest ouab	HEK293 Tl flux2
Cc1nn(C(C)C)c(C)c1CN1CCCC(C(=O)c2cccc(OC(C)C)c2)C1 (configuration not stated)	4.1	-0.452	20.5	1.37	-23.7	nt	nt	nt	nt	nt	nt
COc1ccc(/C=N/NC(=O)c2nc(Cl)c(Cl)c(N)c2Cl)cc1COc1ccc(F)cc1F	-3.2	nt	-0.4	-3.03	i	nt	nt	nt	nt	nt	nt
CCN(CC)S(=O)(=O)c1cccc(NC(=O)/C=C/c2ccc([N+](=O)[O-])cc2)c1	0.7	nt	-1.7	0.636	19.2	nt	nt	nt	nt	nt	nt
O=C(NC(=S)NN1CCCCC1c1cccnc1)c1ccc(Cl)cc1Cl (configuration not stated)	nt	nt	nt	9.07*	4.8	0.0124*	0.0212*	0.0346	0.0118*	?	?
C=C(C)CNC(=S)Nc1cccc(N)n1	19.9	-0.485	5.0	1.45	18.1	nt	nt	nt	nt	nt	nt
COc1ccc(-c2nnc(NC(=O)c3cc(Cl)ccc3Cl)o2)cc1	72.0	nt	41.6	22.7*	-9.5	0.00717	0.0549*	0.0444*	0.0388*	0.0497*	0.0314*
CN(C(=O)CSc1nc2cc(Cl)ccc2c(=O)n1Cc1ccco1)C1CCS(=O)(=O)C1 (configuration not stated)	-9.1	-0.305	13.9	12*	5.9	0.0108	0.0144*	0.0317	0.0163*	?	0.0117
